Source: PubChem (National Center for Advancing Translational Sciences (NCATS))
uPA generation – qHTS for Inhibitors of Cell Surface uPA Generation | cell surface uPA generation assay, qHTS | AID 540303, 2011 | actives 0.31% (n = 330,000) | Potency, µM (titrated, usually from 38.3 µM), most hits filed as inhibitors; active means well fitted inhibition curve with a large enough effect; inconclusive means small, poorly fitted or top-dose-only effect; inactive means no such curve, though single readings can be large or run the other way; tested in mouse RAW 264.7 cells; further: nearly all actives have a fitted effect of over 55% in size
Integrin act MD – qHTS for Activators of Integrin-Mediated Alleviation for Muscular Dystrophy; alpha7betagal myoblasts, beta-gal FDG fluorescence, 48 h; Potency, µM (doses to about 38.3 µM), most hits filed as activators; actives 0.064% (n = 350,000); AID 624291, 2012; further: nearly all actives have a fitted effect of over 60% in size
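Alpha7betagal+/- myoblasts (passage 13) were plated 16-24 hr, then exposed to compounds (1:260 dilution of DMSO stock) for 48 hours at 37C. After MPER lysis, β-galactosidase reporter activity was read as FDG fluorescence (ex 480/em 540) after 30 minutes.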
Chronic BCR inh – qHTS Assay to Find Inhibitors of Chronic Active B-Cell Receptor Signaling; AID 493014, 2011; Potency, µM (highest dose often 46.1 µM), actives largely listed as inhibitors; actives 0.05% (n = 340,000); ABC-DLBCL IkBa-CBG/CBR reporter, luminescence ratio, 4 h; active means well fitted inhibition curve with a large enough effect in the signal ratio, with a control signal flat, not every such curve was filed as active; inconclusive means small, poorly fitted or top-dose-only effect, or effect the other way, or a change in a side signal; the % refers to the signal ratio
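Concentration-response series (up to 46 uM) were applied to TMD8 dual-reporter cells for 4 h at 37C with doxycycline. Green/red ratio, after filter-overlap correction, defined %Activity; red signal alone was normalised to basal cells and zero luminescence.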
Mito fusion act – qHTS Assay for Small Molecule Inhibitors of Mitochondrial Division or Activators of Mitochondrial Fusion; S. cerevisiae fusion-defective mutant growth rescue, CellTiterGlo 48 h; Potency, µM (titrated, usually from 46.1 µM), actives largely listed as activators; actives 0.23% (n = 320,000); further: nearly all actives have a fitted effect of over 45% in size
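Growth-rescue viability read-out: after 48 h at the non-permissive 37C in glycerol/ethanol YPEG, yeast mitochondrial fusion mutants are measured by CellTiterGlo luminescence; compounds (23 nl pinned per well) restoring growth score as division inhibitors or fusion activators.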
RORgamma inh – qHTS for inhibitors of ROR gamma transcriptional activity; Potency, µM (doses to about 53.6 µM), most hits filed as inhibitors; Drosophila S2 Gal4-RORgamma UAS-luciferase reporter, 20 h; actives 5.4% (n = 310,000); Nuclear receptor ROR-gamma (Mus musculus), P51450; further: nearly all actives have a fitted effect of over 60% in size
Target sequence (P51450 whole entry, looked up, the tested form may be a part): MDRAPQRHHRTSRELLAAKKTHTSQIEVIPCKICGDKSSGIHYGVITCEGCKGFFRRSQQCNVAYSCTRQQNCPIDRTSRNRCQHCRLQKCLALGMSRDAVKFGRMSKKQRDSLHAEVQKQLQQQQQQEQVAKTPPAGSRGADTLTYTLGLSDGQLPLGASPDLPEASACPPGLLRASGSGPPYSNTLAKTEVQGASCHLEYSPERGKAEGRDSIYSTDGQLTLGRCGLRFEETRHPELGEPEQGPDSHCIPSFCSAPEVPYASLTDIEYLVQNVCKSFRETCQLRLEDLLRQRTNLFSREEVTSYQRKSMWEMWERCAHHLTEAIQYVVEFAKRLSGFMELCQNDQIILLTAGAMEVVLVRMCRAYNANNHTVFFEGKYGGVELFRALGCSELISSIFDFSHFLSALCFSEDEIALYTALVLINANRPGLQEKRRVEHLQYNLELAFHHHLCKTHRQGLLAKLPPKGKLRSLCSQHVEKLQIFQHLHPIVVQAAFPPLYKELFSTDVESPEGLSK
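Compounds are pin-transferred onto Drosophila Schneider cells expressing a copper-inducible Gal4–ROR gamma transactivation domain fusion. After 1 hr, copper sulfate is added to 700 uM final; luciferase is read 20 hr later.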
VP16 counter – VP16 counterscreen qHTS for inhibitors of ROR gamma transcriptional activity; Drosophila S2 Gal4-VP16 UAS-luciferase, luminescence, 20 h; Potency, µM (titrated, usually from 53.6 µM), usual class: inhibitors; actives 3.5% (n = 310,000);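 further: Gal4-VP16 expression switched on by copper sulfate through the metallothionein promoter; nearly all actives have a fitted effect of over 50% in size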
Hits are given with their value; n = inactive; u = inconclusive; x = no result shown; [ ] = remark or other dose. Compounds with a hit are over-represented: about 5.5% of the library has one in this group of screens. Unless noted, the call rests on the fitted dose curve; in most records, active means well fitted curve in the direction sought with a large enough effect; inconclusive means small, poorly fitted or top-dose-only effect, or another doubt; inactive means no such curve, though single readings can be large; an effect the other way counts as inactive or inconclusive.

SMILES	uPA generation	Integrin act MD	Chronic BCR inh	Mito fusion act	RORgamma inh	VP16 counter
Cc1ccc(C2CC2c2n[nH]c(=S)n2-c2cccc(C)c2)cc1 (centres undefined)	n	n	n	n	3.16µM	6.31µM
Cc1cccc(C)c1OCC(=O)Nc1ccccc1N1CCCCC1	n	n	u	n	n	18µM
Nc1nonc1-n1nnc(C(=O)N/N=C/c2ccc(OCc3ccc(F)cc3)cc2)c1COc1ccccc1	n	u	u	n	7.1µM	u
O=C(CN1C(=O)S/C(=C\c2cccc(Cl)c2)C1=O)NC1C=CS(=O)(=O)C1 (centres undefined)	n	n	n	n	7.9µM	n
CC(C)c1ccccc1-n1c(SCC(=O)c2ccc3c(c2)NC(=O)CO3)nc2ccccc2c1=O	n	n	n	n	2.82µM	n
COc1cc(/C=C2/C(=N)N3C(SC)=NSC3=NC2=O)ccc1OC(=O)c1ccco1	n	4µM	u	n	n	n
COc1cccc(Cn2ncc3c4sc(B(O)O)cc4n(C)c3c2=O)c1	x	x	n	n	x	x
CCc1ccc2nc(NC(=O)c3cc(C)on3)sc2c1	n	n	u	n	5.62µM	u
Cc1cc(C)c2nc(NC(=O)c3cc(C)on3)sc2c1	n	n	u	n	4.47µM	u
CCOc1ccc(NC(=O)Cn2nnc(C(=O)NCCc3ccc(OC)c(OC)c3)c2N)cc1	n	n	n	n	n	n
O=C(CNC(=S)NC(=O)c1ccccc1)c1ccccc1	n	n	n	n	11µM	u
Cc1ccc(C)c(NC(=S)NC(NC(=O)/C=C/c2ccccc2)C(Cl)(Cl)Cl)c1 (centres undefined)	n	n	n	n	5µM	11µM
Cn1cc(C(=O)N/N=C/c2c(O)ccc3ccccc23)ccc1=O	u	n	n	n	n	n
O=C(CSc1n[nH]c(-c2ccccn2)n1)Nc1ccccc1	n	n	n	n	u	u
Cc1cccc(NC(=O)c2nc[nH]c2C(=O)N[C@@H](C)C(=O)OCc2ccccc2)c1	n	n	n	n	8.9µM	13µM
COc1ccc(-c2cc3ncc(-c4ccccc4)c(N)n3n2)cc1	n	u	u	n	u	7.9µM
COc1ccc(C(Nc2ccc(S(=O)(=O)NCC3CCCO3)cc2)C(=O)NC(C)(C)C)cc1OC (centres undefined)	n	n	n	n	n	n
CC(=O)NC(=S)NNC(=O)C(c1ccccc1)c1ccccc1	n	n	n	n	6.3µM	n
CN(Cc1ccco1)c1ccnc(-c2ccoc2)n1	x	x	x	x	n	n
CCC1=NN(C(=O)c2ccc(Br)cc2)C(O)(c2ccc(C)cc2)C1 (centres undefined)	n	n	u	n	12.6µM	11.2µM
CCOc1ccc(NC(=S)N(CCN2CCOCC2)Cc2cc3cc4c(cc3[nH]c2=O)OCCO4)cc1	n	n	u	n	n	n
COc1ccc(-c2nnc3n2N=C(c2ccccc2OC)CS3)cc1	x	x	x	x	u	n
CC(C)Nc1cc(C(F)(F)F)nc(-c2ccccn2)n1	n	n	u	n	1µM	6.31µM
CC(C)NC(=O)N1CCC2(CC1)CCN(C(=O)c1ccco1)CC2	x	x	x	x	n	n
COc1ccc(O)c(/C=N/NC(=O)CSc2nnc(C)n2-c2ccccc2)c1	n	n	n	n	7.9µM	n
SMILES	uPA generation	Integrin act MD	Chronic BCR inh	Mito fusion act	RORgamma inh	VP16 counter
COc1ccc(-n2ncc(Cl)c(Cl)c2=O)cc1	n	n	u	n	2µM	u
O=C(N1CCN(c2ccccn2)CC1)N1c2ccccc2Sc2ccccc21	x	n	u	11µM	n	n
O=C(NNc1nc2c(F)cccc2s1)C1COc2ccccc2O1 (centres undefined)	n	n	n	n	n	n
CCOc1ccc(N2C(=O)CC(Sc3nc(C)cc(C)n3)C2=O)cc1 (centres undefined)	n	n	n	n	n[10 µM]	n
COc1ccc(-c2cc3nc(C)cc(-c4ccc(OC)cc4)n3n2)cc1	n	n	u	n	n	n
CCNc1nc2c(c(=O)n(C)c(=O)n2C)n1CCCc1ccccc1	n	n	n	n	u	11µM
